# Shown are actives, neighbours in structure and some others; about 3.4% of the full set was active somewhere.
# MITF primary = inhibitors of human MITF; O75030; AlphaScreen MITF homodimerization, bead proximity signal; inhibition, % at 2.6 µM; actives 0.91% (n = 650,000); AID 1259374; in the data active = inhibition above about 50%;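 also: 0% = vehicle wells with protein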
# FBW7 act = human FBW7 E3 ligase activation, primary screen | Q969H0 | AlphaScreen FBW7–phospho-cyclin E peptide binding, activator screen | normalized activity (activation), % at 26.1 µM | actives 0.13% (n = 650,000) | AID 1259310; in the data active = normalized activity above about 1.9%;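 also: purified mutant Fbw7 with reduced substrate affinity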
# Target sequence (Q969H0 whole entry, looked up): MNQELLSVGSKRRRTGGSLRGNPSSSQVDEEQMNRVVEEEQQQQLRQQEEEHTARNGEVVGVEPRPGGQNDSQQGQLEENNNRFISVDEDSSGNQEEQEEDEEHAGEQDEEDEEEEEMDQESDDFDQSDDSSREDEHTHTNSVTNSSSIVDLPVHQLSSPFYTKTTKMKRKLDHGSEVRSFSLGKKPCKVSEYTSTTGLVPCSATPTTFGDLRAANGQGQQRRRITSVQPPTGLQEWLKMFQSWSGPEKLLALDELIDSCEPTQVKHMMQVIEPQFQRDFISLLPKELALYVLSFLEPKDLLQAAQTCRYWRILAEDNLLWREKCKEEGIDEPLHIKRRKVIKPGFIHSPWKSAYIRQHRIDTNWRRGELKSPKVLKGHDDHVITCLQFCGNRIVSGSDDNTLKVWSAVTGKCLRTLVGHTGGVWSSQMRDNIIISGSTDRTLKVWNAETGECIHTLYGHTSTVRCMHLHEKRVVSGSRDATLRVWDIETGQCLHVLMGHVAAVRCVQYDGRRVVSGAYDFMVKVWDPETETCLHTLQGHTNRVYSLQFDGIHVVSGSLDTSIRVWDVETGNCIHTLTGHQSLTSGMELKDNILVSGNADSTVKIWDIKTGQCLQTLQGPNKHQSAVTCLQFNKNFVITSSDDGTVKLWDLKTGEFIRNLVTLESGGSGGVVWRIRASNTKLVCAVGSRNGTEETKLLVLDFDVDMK
# TEAD-YAP inh = TEAD-YAP interaction inhibition; HEK-TIYL cells, TEAD-Gal4/YAP UAS-luciferase luminescence; inhibition, % at 9.12 µM; actives 1.4% (n = 640,000); in the data active = inhibition above about 32%;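 also: 0% = median of test compound wells and 100% = reference inhibitor wells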
# GPR151 activ = activators of human GPR151. PathHunter beta-arrestin GPR151 cells, luminescence. actives 1% (n = 650,000). Q8TDV0. activation, % at 11.2 µM; in the data active = activation above about 4.9%;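 also: 0% = median of compound wells and 100% = cells with positive control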
# MITF confirm = confirmation of human MITF inhibitors; actives 16% (n = 4,700); AlphaScreen MITF homodimerization, biotin/His-MITF beads; inhibition, % at 2.6 µM; shares compounds with MITF primary; AID 1259372;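 active = inhibition above a cutoff derived from the DMSO control wells, cut at about 28% in these data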;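 also: 0% = MITF dimer wells with DMSO only; inhibitors lower the bead chemiluminescence by keeping MITF from dimerizing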
# AS interf DR = counter-screen: compounds optically interfering with AlphaScreen | shares compounds with MITF primary | AlphaScreen optical interference counterscreen, cell-free | IC50, µM | actives 6% (n = 480); call rule not given here
# AS interf ctr = counter-screen: compounds optically interfering with AlphaScreen. shares compounds with MITF primary. actives 7.6% (n = 4,700). inhibition, % at 2.6 µM. LysRS AlphaScreen counterscreen, signal interference, triplicate. AID 1259376;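 active = inhibition above a cutoff derived from the DMSO control wells, cut at about 30% in these data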
# Numbers without * were called inactive; · = not tested or not shown.
SMILES,MITF primary,FBW7 act,TEAD-YAP inh,GPR151 activ,MITF confirm,AS interf ctr,others
OCc1cccc(-c2cnn3c(NCCCN4CCOCC4)ccnc23)c1,-4.4,0.0,28.3,-1.4,·,·,
O=C(CSc1nccn1Cc1ccc2c(c1)OCO2)NC1CCCCC1,2.2,0.0,3.4,-0.1,·,·,
NC(=O)c1ccc2nc(-c3cccs3)sc2c1,72.5*,0.1,33.3*,-7.7,60.0*,6.1,AS interf DR=>6.18
CCOC(=O)c1cnc(-n2[nH]c(C)c(Cc3ccccc3)c2=O)[nH]c1=O,96.2*,-0.4,1.1,0.6,87.5*,100.0*,
Cc1ccc(C(C)C)cc1OCCn1cncn1,66.1*,-0.1,-7.7,1.1,10.4,17.1,
c1ccc(COc2ccc(OCCN3CCNCC3)cc2)cc1,70.5*,-0.3,-11.3,1.8,6.1,-3.5,
CCCS(=O)(=O)N1CCCc2cc(NS(=O)(=O)Cc3ccccc3F)ccc21,2.5,0.1,9.9,-0.5,·,·,
CCC(C)NCCOc1ccccc1[N+](=O)[O-] (centres undefined),33.5,0.2,11.8,1.0,·,·,
O=C1CC(N2CCN(CC3CCCO3)CC2)C(=O)N1Cc1ccccc1 (centres undefined),75.0*,-0.1,4.3,0.9,10.8,17.9,
COc1cccc(C2CC(c3cc(OC)ccc3OC)n3nnnc3N2)c1 (centres undefined),10.5,-0.1,8.0,2.1,·,·,
Cc1cc(OCCOCCN2CCNCC2)ccc1Cl,68.3*,0.6,-21.7,-1.7,74.1*,18.8,AS interf DR=>6.48
COc1cccc(CN2CCN(Cc3ccccc3C)CC2)c1OC,77.3*,-0.5,-3.0,-0.7,5.0,11.8,
Cc1nnc(NC(=O)c2ccccc2C)s1,-6.8,-0.3,-36.4,-2.8,·,·,
CCOC(=O)c1ccc(NC(=O)CSc2nc3ccccc3c(=O)n2-c2ccc3c(c2)OCO3)cc1,6.4,0.0,8.3,0.9,·,·,
CC(C)NC(=O)C(=O)N/N=C/c1ccc(OCc2ccccc2Cl)cc1,54.9*,-0.1,-4.2,-1.0,-2.4,-4.2,
COc1ccccc1CNc1nc(CN2CCCC(OC)C2)nc2c(C)cccc12 (centres undefined),-67.0,-0.1,20.5,0.4,·,·,
C=CCN1CC(c2nc3ccccc3n2Cc2ccc(F)cc2)CC1=O (centres undefined),0.9,0.0,-4.4,-1.8,·,·,
N#Cc1c(C#N)c(N)n(N)c1N,93.8*,-0.8,-2.2,0.9,94.7*,73.0*,
NC(=S)N/N=C/c1ccccc1OC(=O)c1cc([N+](=O)[O-])cc([N+](=O)[O-])c1,59.4*,-0.1,2.7,-1.4,29.8*,53.2*,
COc1ccc(S(=O)(=O)Nc2cccc(SC)c2)cc1C,9.8,0.0,2.8,-0.4,·,·,
COc1cc(NC(=O)Nc2cccc(C(C)=O)c2)cc(OC)c1OC,6.4,-0.1,-0.2,4.2,·,·,
O=C(NCc1ccncc1)/C(=C/c1ccc(-c2cccc(Cl)c2)o1)NC(=O)c1ccccc1,6.8,-0.1,1.6,-0.3,·,·,
COc1ccc(-c2cc(Nc3ccc(Oc4ccccc4)cc3)nc(N)n2)cc1,7.9,0.1,-1.9,4.9,·,·,
C=CCc1ccc(OCCN2CCN(CC)CC2)c(OC)c1,70.9*,-0.1,-6.3,-0.4,3.9,15.2,
COc1ccc(OC)c(-n2cnc3cc(C(=O)NCc4ccco4)ccc32)c1,74.8*,0.0,-12.3,0.3,19.8,6.5,
SMILES,MITF primary,FBW7 act,TEAD-YAP inh,GPR151 activ,MITF confirm,AS interf ctr,others
CCOC(=O)c1ccc(NC(=O)CN2CCN(CC(=O)c3ccco3)CC2)cc1,78.5*,-0.1,1.8,0.0,4.9,19.6,
COc1ccccc1NC(=O)CSc1n[nH]c(N)n1,5.1,0.2,1.8,-1.0,·,·,
CCn1c2ccccc2c2cc(CN3CCN(Cc4ccccc4Br)CC3)ccc21,75.7*,-0.2,-0.2,-0.4,16.0,16.4,
O=C1NC(=S)NC(=O)C1=Cc1cn(-c2ccccc2)nc1-c1ccc2c(c1)OCCO2,5.2,-0.2,-66.9,0.4,·,·,
Cc1cccc2nc(CN3CCN(c4ccc(F)cc4)CC3)cn12,72.3*,-0.2,0.8,-1.2,-14.1,1.7,
COC(=O)c1ccc(=O)c2nc3/c(=C/O)c(O)cc(=O)c3[nH]c12,76.8*,0.2,-5.5,0.4,85.6*,-7.6,
Cc1ccc(N2C(=N)S/C(=C/c3sccc3C)C2=O)cc1C,-0.3,-0.2,-10.6,-1.1,·,·,
CCOC(=O)COc1ccc(C=O)cc1OCC,76.2*,0.0,1.0,3.2,3.8,11.8,
O=c1[nH]cc(S(=O)(=O)O)c2ccccc12,65.0*,0.8,1.1,0.7,-4.2,0.5,
CC(=O)Nc1ccc(NC(=O)CSCc2c(F)cccc2Cl)cc1,6.3,0.0,-12.9,0.6,·,·,
CCc1nc2sc(C(c3ccc(C(C)C)cc3)N3CCCC3)c(O)n2n1 (centres undefined),57.3*,0.0,0.9,0.9,0.2,-2.6,
CC(C)N(CCNc1nc(Nc2ccc(-n3ccnc3)cc2)nc2c1ncn2CCN1CCCC1=O)C(C)C,16.5,0.1,-4.9,-2.6,·,·,
COC(=O)Cc1[nH]nc2c1C1(C(=O)N(Cc3ccccc3)c3ccccc31)C(C#N)=C(N)O2 (centres undefined),10.4,0.5,6.7,0.0,·,·,
CC(N)C(=O)Nc1ccccc1-c1ccccc1 (centres undefined),7.0,0.0,2.0,-0.1,·,·,
C=CCn1c(SCC(=O)NCc2ccc3c(c2)OCO3)nc2scc(-c3ccccc3)c2c1=O,56.6*,0.4,1.9,-1.2,12.2,9.5,
Cc1ccc(CCC(=O)Nc2ccc(-c3cn4c5c(nnc4n3)CCCC5)cc2)o1,56.2*,-0.4,-12.1,1.0,66.4*,-2.0,AS interf DR=>6.48
Nc1nc(-c2cccc(C(F)(F)F)c2)cs1,9.2,0.1,-25.2,-0.5,·,·,
Cc1ccc(CCN2C(=O)C3C(C(=O)Nc4ccc(C(C)C)cc4)C4C=CC3(O4)C2C(=O)NC2CCCC(C)C2C)cc1 (centres undefined),17.4,0.5,-9.2,-1.9,·,·,
CCOc1ccc(CN(CCc2ccc3c(c2)OCO3)Cc2cccc3ccccc23)cc1,52.5*,0.5,-2.4,-1.2,-5.2,-8.7,
COc1ccc(-c2cc(NCc3nc4ccccc4[nH]3)ncn2)cc1,15.0,0.0,-15.6,0.5,·,·,
Cc1nc2ccccn2c1-c1ccnn1S(=O)(=O)c1ccc(F)cc1,73.2*,0.3,-3.3,-0.8,-1.9,2.2,
Fc1ccccc1CN1CCN(C2CCCC2)CC1,28.9,0.1,-1.4,-2.2,·,·,
Cc1cc(C)c(OCCN2CCOCC2)c(Cl)c1,53.8*,0.6,6.2,-0.8,16.6,11.9,
Clc1ccc(CN2CCN(Cc3cccnc3)CC2)cc1,84.4*,-0.1,-5.2,0.6,8.6,11.8,
O=C(NCc1ccccc1)N1CCN2C(=O)[C@H]3CCCN3C(=O)[C@H]2C1,76.3*,-0.2,11.2,-0.7,68.5*,-10.7,AS interf DR=>6.48
COc1ccc(C(=O)c2cc([N+](=O)[O-])ccc2Cl)cc1,4.1,-0.3,11.9,0.2,·,·,
Cc1ccc(C(=O)N/C(=C\c2ccco2)C(=O)NCCN2CCCCC2)cc1C,58.4*,1.3,-5.3,-1.3,-0.5,-7.9,
O=c1cc(CN2CCCCC2)c2cc(O)ccc2o1,6.0,0.1,0.8,0.2,·,·,
COC(=O)c1c(C)oc2c1cc(NS(=O)(=O)c1ccc(Br)cc1)c1ccccc12,5.9,-0.1,4.5,0.4,·,·,

# From PubChem BioAssay
